High-throughput results: PubChem BioAssay, several laboratories
cardiac RTF act: increases calcium sensitivity of human cardiac regulated thin filaments | AID 493008 | IANBD-labeled TnC RTF fluorescence at EC20 calcium; 0% EC20 calcium, 100% full calcium | actives 0.24% (n = 340,000) | activation, % at 7.2 µM;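 active = activation above the mean over all tested compounds plus 3 SD, cut at about 30% in these data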;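 also: rise in fluorescence read as greater calcium sensitivity of cardiac thin filaments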
C-LANA FP: blocks KSHV LANA C-terminal domain binding to DNA. actives 0.078% (n = 340,000). AID 504423. inhibition, % at 9 µM. MBP-C-LANA/FAM-LBS DNA binding, fluorescence polarization;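 active = highest replicate inhibition at or above 60% at 9 µM, even if other replicates fall short; inactive = all replicates below 60% inhibition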
Keap1 Nrf2 FP: Keap1-Nrf2 (human) interaction inhibition; Q14145; Keap1 Kelch-Nrf2 peptide fluorescence polarization, 1536-well; inhibition, % at 9.4 µM; actives 0.15% (n = 340,000); AID 504523; in the data active = inhibition above about 12%;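 also: human Keap1 Kelch domain with fluorescein labeled Nrf2 9mer peptide probe; higher means more block of Keap1 binding to Nrf2 peptide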
Target sequence (Q14145 whole entry, looked up, the tested form may be a part): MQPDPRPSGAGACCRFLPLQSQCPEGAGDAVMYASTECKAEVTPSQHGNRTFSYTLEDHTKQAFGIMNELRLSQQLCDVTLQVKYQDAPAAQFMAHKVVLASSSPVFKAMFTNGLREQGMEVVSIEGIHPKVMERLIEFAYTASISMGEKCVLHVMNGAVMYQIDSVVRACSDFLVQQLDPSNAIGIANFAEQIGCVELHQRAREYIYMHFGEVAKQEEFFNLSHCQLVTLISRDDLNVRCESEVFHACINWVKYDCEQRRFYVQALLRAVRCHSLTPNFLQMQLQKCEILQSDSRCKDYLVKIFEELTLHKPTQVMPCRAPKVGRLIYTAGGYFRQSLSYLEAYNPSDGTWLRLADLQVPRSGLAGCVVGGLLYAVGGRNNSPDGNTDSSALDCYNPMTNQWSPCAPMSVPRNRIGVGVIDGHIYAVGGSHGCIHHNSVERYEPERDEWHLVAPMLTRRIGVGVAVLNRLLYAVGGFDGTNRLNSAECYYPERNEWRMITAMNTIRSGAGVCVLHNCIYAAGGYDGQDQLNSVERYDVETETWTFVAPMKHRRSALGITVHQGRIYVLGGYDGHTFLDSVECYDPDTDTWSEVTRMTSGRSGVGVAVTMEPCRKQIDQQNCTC
Cardiac RTF inh: cardiac RTF calcium desensitization | P19429+P45379 | inhibition, % at 7.15 µM | IANBD-labeled cardiac RTF, Ca2+ fluorescence | actives 0.12% (n = 340,000);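 active = inhibition above the mean inhibition of all tested compounds plus 3 SD, cut at about 17% in these data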;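 also: assay run at fixed EC70 calcium of 1.6 mM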
Keap1 TSA: Keap1 (human) Kelch domain binding; AID 651823; Keap1 Kelch thermal shift, delta Tm; hits give high values; actives 8% (n = 400); max delta Tm, degrees C; shares compounds with Keap1 Nrf2 FP; in the data active = max delta Tm above about 0.48 degrees C
Sypro dye melt: counter-screen for Keap1 thermal shift hits: dye-only artifacts. 140 tested, under 10 active. AID 651858. Sypro Orange dye-only thermal melt, no protein, delta Tm; top dose 26 µM. shares compounds with Keap1 Nrf2 FP. delta Tm, degrees C (no concentration beside the values);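 active = at highest dose tested, delta Tm positive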
Each line names hits and unclear results; the compound was inactive in the other large screens (follow-up assays come after a bar, where shown). Hits are enriched below; roughly 0.5% of the tested compounds scored in any of these assays.

CCOc1ccc(CCNC(=O)CSCC(=O)Nc2ccc(OC)cc2)cc1OCC	none
CC(=O)N1CCN(S(=O)(=O)c2cccc(C(=O)NNC(=O)c3ccc(Br)cc3)c2)CC1	cardiac RTF act 44.2, Keap1 Nrf2 FP 47.7 | Keap1 TSA inactive | Sypro dye melt inactive
CC(=O)Nc1ccc(NC(=O)C(C)Oc2ccccc2C(=O)NCc2ccccc2)cc1 (stereo unspecified)	none
O=C(CSC1=NNC(c2ccccn2)S1)Nc1cccc(Cl)c1 (stereo unspecified)	Keap1 Nrf2 FP 18.9 (no result: cardiac RTF act, Cardiac RTF inh) | Keap1 TSA inactive
CCOc1ccc(NS(=O)(=O)c2ccc(NS(=O)(=O)c3ccccc3)cc2)cc1	none
C=CCOc1ccc(C2OC34CCCCC3C(C#N)(C#N)C2(C#N)C(=N)O4)cc1 (stereo unspecified)	Keap1 Nrf2 FP 11.2 | Keap1 TSA inactive | Sypro dye melt inactive
CC(OC(=O)c1ccc([N+](=O)[O-])o1)C(=O)NC1CCCCC1C (stereo unspecified)	Keap1 Nrf2 FP 20.8 | Keap1 TSA inactive
CCOC(=O)CCN(C(=O)Nc1ccccc1)C1CCCCC1	none
CS(=O)(=O)c1cccc(-c2nnc(NC(=O)CCS(=O)(=O)c3ccccc3)o2)c1	none
Cc1ccc(NC(=S)NCc2ccc(F)cc2)c(C)c1	Keap1 Nrf2 FP 22.5 | Keap1 TSA inactive | Sypro dye melt inactive
O=C(Nc1ccccc1F)c1ccc([N+](=O)[O-])s1	none
COc1cccc(C2C3CN(C)CC=C3C(C#N)=C(N)C2(C#N)C#N)c1OC (stereo unspecified)	none
CN(C)Cc1c(O)ccc2c1O/C(=C\C=C\c1ccccc1)C2=O	none
CCOC(=O)C(C)(C)N(Cc1ccccc1C)S(=O)(=O)c1ccc(Cl)c([N+](=O)[O-])c1	Keap1 Nrf2 FP 27.3 | Keap1 TSA inactive | Sypro dye melt inactive
NC(=O)N/N=C/c1ccccc1OCc1cccc2ccccc12	none
COc1ccc(C(C)=NNc2ccc([N+](=O)[O-])cc2S(=O)(=O)Nc2ccccc2C(=O)O)c(OC)c1	Keap1 Nrf2 FP 32.1 | Keap1 TSA 3.27 | Sypro dye melt inactive
Cc1cc(C)n2nc(C)c(Br)c2n1	none
CCCCOc1ccc(C2OC34CCCCC3C(C#N)(C#N)C2(C#N)C(=N)O4)cc1 (stereo unspecified)	C-LANA FP 60.3, Keap1 Nrf2 FP 27.2 | Keap1 TSA inactive | Sypro dye melt inactive
Nc1ncc(Br)cc1S(=O)(=O)NCCC(=O)N1CCN(c2ccccc2)CC1	none
CCOC(=O)c1c(=O)n(O)c2ccc(OC)cc2[n+]1[O-]	Keap1 Nrf2 FP 19.3 | Keap1 TSA inactive
C=CCn1c(Sc2ncc([N+](=O)[O-])s2)n[nH]c1=O	Keap1 Nrf2 FP 18.7 | Keap1 TSA inactive | Sypro dye melt inactive
O=Cc1ccc(N2CCCC2)o1	none
COc1cc2c3nnc(-c4ccc(F)cc4)c-3cn(Cc3ccccc3)c2cc1OC	Keap1 Nrf2 FP 15.9 | Keap1 TSA inactive | Sypro dye melt inactive
COc1ccc(/C=c2\s/c(=C(/C#N)C(=O)NCc3ccco3)n(-c3ccccc3)c2=O)cc1	Keap1 Nrf2 FP 13.1 | Keap1 TSA inactive
CCOC(=O)[C@H]1[C@H]2COc3ccc(Cl)cc3[C@@H]2N2C(=O)c3cc(F)ccc3NC(=O)[C@@]12C	none
O=C1NC(c2cc(Cl)cc([N+](=O)[O-])c2O)Nc2ccccc21 (stereo unspecified)	Keap1 Nrf2 FP 49.3 | Keap1 TSA inactive
COc1cc(/C=C(\CC(=O)O)c2nc3ccccc3s2)ccc1OCC(=O)Nc1ccccc1F	none
CCn1c(=N)n(CC(O)c2ccco2)c2ccccc21 (stereo unspecified)	none
O=C(OCCN1C(=O)c2ccccc2C1=O)c1cc(S(=O)(=O)N2CCOCC2)ccc1Cl	none
Oc1ccc2c(c1)OCC1(O)Cc3cc(O)c(O)cc3C21 (stereo unspecified)	Keap1 Nrf2 FP 18.2 | Keap1 TSA inactive
CC1C/C(=C/c2ccncc2)C(=O)/C(=C/c2ccncc2)C1 (stereo unspecified)	none
CCOc1ccc(S(=O)(=O)Nc2cccc(C(=O)NCCCn3ccnc3)c2)cc1	Keap1 Nrf2 FP 27.4 | Keap1 TSA inactive
Cc1ccc(C)c(N2CCN(C(=O)c3cc4ccccn4n3)CC2)c1	cardiac RTF act 102.8, Keap1 Nrf2 FP 16.3 | Keap1 TSA inactive | Sypro dye melt inactive
CCN1C(=O)/C(=C\N2CCN(C(=O)c3ccco3)CC2)SC1=S	none
Cc1ccc2cc(CN(CCCO)S(=O)(=O)c3cccc4nsnc34)c(=O)[nH]c2c1C	Keap1 Nrf2 FP 13.6 | Keap1 TSA inactive | Sypro dye melt inactive
CCCCCCn1c(=O)[nH]c2nc3cc(N)c(C)cc3nc2c1=O	cardiac RTF act 627.3, Keap1 Nrf2 FP 27.3 | Keap1 TSA inactive | Sypro dye melt inactive
CNC(=O)NC(=O)CSc1nc2sccc2c(=O)n1-c1ccccc1	none
Cc1cccn2c(=O)c3cc(S(=O)(=O)c4ccccc4)c(=N)n(Cc4cccnc4)c3nc12	Keap1 Nrf2 FP 19.5 | Keap1 TSA inactive
Cc1ccccc1NC(=O)c1sc(NC(=O)C2CC2)nc1C	Keap1 Nrf2 FP 28.4 | Keap1 TSA inactive
CC(=O)Nc1sc(N/N=C/c2ccc(C)cc2)nc1-c1ccc(C)cc1	none
Cc1snc(S(=O)(=O)/C(C#N)=N/Nc2cccc(C(F)(F)F)c2)c1C#N	Keap1 Nrf2 FP 12.1 | Keap1 TSA inactive
CCn1nnnc1SCC(=O)N(C)C1CCS(=O)(=O)C1 (stereo unspecified)	Keap1 Nrf2 FP 37.2 | Keap1 TSA inactive
CN(Cc1nc2ccccc2c(=O)[nH]1)C(=O)c1cc(C2CC2)nn1-c1ccccc1	none
O=C(NS(=O)(=O)Nc1ccccn1)c1c[nH]c2ccccc12	none
Cc1ccc(S(=O)(=O)N2CCCCC2)cc1NC(=O)c1ccccc1Cl	Keap1 Nrf2 FP 31.3 | Keap1 TSA inactive
Cc1nc(C)c(-c2ccc(SCc3ccccc3F)nn2)s1	none
CCN(CC)c1ccc2cc(S(=O)(=O)c3ccc(Cl)cc3)c(=O)oc2c1	cardiac RTF act 253.4, Keap1 Nrf2 FP 32.8 | Keap1 TSA inactive | Sypro dye melt inactive
O=C(O)Cc1c[nH]c2ccccc12	none
O=C(COC(=O)c1ccc([N+](=O)[O-])s1)Nc1cccc(S(=O)(=O)NC2=NCCCCC2)c1	Keap1 Nrf2 FP 52.8 | Keap1 TSA inactive
O=C(OCCN1C(=O)c2cccc3c(N4CCOCC4)ccc(c23)C1=O)c1ccc(Cl)cc1Cl	cardiac RTF act 191.7, C-LANA FP 62.6, Keap1 Nrf2 FP 42.9 | Keap1 TSA inactive | Sypro dye melt inactive
CN1C(=O)/C(=C/c2coc3ccc(O)cc3c2=O)SC1=S	none
